# In PubChem BioAssay:
# Active and inactive are the calls of the source. Unless noted, the rule behind the calls is not given here.
# What was measured:
# [1] = test system: Wnt5a (protein binding on small-molecule microarray); assay: small molecules binding Wnt5a protein – biophysical, small-molecule microarray, 635/667 nm fluorescence, primary screen (AID 1142); conditions: 635 nm fluorescence, higher = more signal;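 note: fluorescence read at 667 nm with signal to noise per printed feature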
# [2] = ATP-based viability of Huh7 replicon cells – cell-based, CellTiter-Glo luminescence, basal, 48 h, cytotoxicity control for HCV replication inhibitor project, primary screen (AID 1143); conditions: higher = more signal, called active from +8 up or from −8 down;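 note: Huh7 hepatoma cells carrying a hepatitis C replication reporter with no stimulus; test concentration not given here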
# [3] = Pseudomonas biofilm growth suppression – PAO1 strain, BacTiter-Glo luminescence, LB-PBS, primary screen (AID 1144); conditions: P. aeruginosa PAO1 biofilm, 12 h, higher = more signal
# [4] = basal CRE-LacZ reporter activity in PC12 – cell-based, unstimulated, primary screen (AID 1145); conditions: no forskolin, luminescence, 4.5 h, higher = more signal, called active from +8 up or from −8 down
# [5] = forskolin-driven CRE-LacZ activity in PC12 – cell-based, CRE-LacZ reporter, forskolin-stimulated, primary screen (AID 1146); conditions: luminescence, 4.5 h, higher = more signal, called active from +8 up or from −8 down;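 note: PC12 cells with 6xCRE LacZ reporter stimulated by forskolin 10 µM; beta-galactosidase reporter signal reflecting CREB driven transcription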
# [6] = biological target: Streptavidin (Streptomyces avidinii) (UniProt P22629); assay: compounds binding control protein streptavidin – biophysical, small-molecule microarray, 635/667 nm fluorescence, artefact control for SMM compound annotation, primary screen (AID 1147); conditions: higher = more signal;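 note: signal reflects streptavidin binding to arrayed compounds as a control protein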
# [7] = probe aInhba binding on compound microarray – biochemical, small-molecule microarray, 635/667 nm fluorescence, primary screen (AID 1148); conditions: higher = more signal;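 note: score merges 667nm spot fluorescence with signal-to-noise for antibody binding to printed compounds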
# [8] = biological target: Torsin-1A (Homo sapiens) (UniProt O14656); assay: TOR1A wild-type binding on microarray – cell lysate, small-molecule microarray, lysate, 635/667 nm, primary screen (AID 1149); conditions: COS7 hTOR1A-WT lysate, 635 nm fluorescence, higher = more signal
# [9] = biological target: Torsin-1A (Homo sapiens) (UniProt O14656); assay: torsin A mutant lysate binding on microarrays – cell lysate, small-molecule microarray, COS7 lysate, 635/667 nm fluorescence, primary screen (AID 1150); conditions: COS7 hTOR1A mutant lysate, 635 nm fluorescence, higher = more signal;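 note: score pools 667 nm emission and signal to noise measuring lysate protein binding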
# [10] = test system: Sonic hedgehog protein (Shh); assay: Sonic hedgehog microarray binding compounds – biochemical, small-molecule microarray, 635/667 nm fluorescence, primary screen (AID 1151); conditions: 635 nm fluorescence, higher = more signal;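 note: Shh protein binding to compounds spotted on small-molecule microarray slides; score combines spot fluorescence intensity with signal-to-noise across triplicate slides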
# Sequence of Torsin-1A (Homo sapiens) (O14656 whole entry, looked up): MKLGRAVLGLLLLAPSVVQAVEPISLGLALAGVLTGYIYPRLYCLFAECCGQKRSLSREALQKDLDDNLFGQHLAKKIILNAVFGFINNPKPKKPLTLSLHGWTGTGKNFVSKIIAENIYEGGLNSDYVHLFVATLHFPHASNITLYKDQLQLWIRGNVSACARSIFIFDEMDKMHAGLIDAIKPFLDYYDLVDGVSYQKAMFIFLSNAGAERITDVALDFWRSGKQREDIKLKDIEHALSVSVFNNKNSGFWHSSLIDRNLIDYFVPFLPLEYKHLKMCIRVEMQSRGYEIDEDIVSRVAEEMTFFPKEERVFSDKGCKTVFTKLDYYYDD
# Sequence of Streptavidin (Streptomyces avidinii) (P22629 whole entry, looked up): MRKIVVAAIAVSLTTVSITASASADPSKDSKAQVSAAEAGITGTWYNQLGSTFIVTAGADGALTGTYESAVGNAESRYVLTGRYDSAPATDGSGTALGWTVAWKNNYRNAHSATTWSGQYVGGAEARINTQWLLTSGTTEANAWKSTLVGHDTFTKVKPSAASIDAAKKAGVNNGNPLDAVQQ
Compound,composite z-score [1],z-score [2],z-score [3],z-score [4],z-score [5],composite z-score [6],composite z-score [7],composite z-score [8],composite z-score [9],composite z-score [10]
CCCCC(=C=CC[C@@H](O)c1ccc(CO)o1)CCO,0.136,-0.0181 (inactive),-0.748 (inactive),2.69 (inactive),-1.19 (inactive),-0.419,0.185,0.867,0.359,1.37
Cc1ccc(/C=C/C=O)cc1,-0.355,0.0606 (inactive),0.38 (inactive),-0.141 (inactive),0.243 (inactive),-0.461,-0.176,-1.39,-0.357,-0.327
C=CC[C@@]1(C(=O)N2CCCCC2)N=C(c2ccc(OCCCO)cc2)O[C@@H]1c1ccccc1N=[N+]=[N-],0.288,-4.35 (inactive),-0.588 (inactive),4.01 (inactive),-1.53 (inactive),1.18,0.0391,-0.151,1.03,-0.0797
